Rows were chosen to be rich in hits. Some 2.3% of all compounds tested hit in one or more screens of this group.
DENV2 CPE rescue: inhibitors of DENV2 cytopathic effect, primary screen, cell-based, plate reader, single concentration; DENV2-infected cells, cytopathic effect rescue; AID 651640, 2012; CPE inhibition, % at 9.99 µM; hit rate 1.7% among 350,000; in the data active = CPE inhibition above about 20%, passing the limit was not always enough; inconclusive = no clear call, values can overlap the other calls; tested in BHK-21 cells;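 note: 0% = median of neutral control wells and 100% = median of positive control wells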
Rtt109 HAT inh: inhibitors of C. albicans Rtt109/Vps75 HAT, primary screen, biochemical, ThioGlo CoA-SH fluorescence, plate reader; purified Rtt109/Vps75, 4 h; inhibition, % at 34.9 µM; hit rate 0.16% among 330,000; AID 540336, 2011;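 active = inhibition of at least 50% in every replicate; inconclusive = best replicate reaches 50% inhibition but some replicates fall short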
Target sequence (Q5AAJ8 whole entry, looked up): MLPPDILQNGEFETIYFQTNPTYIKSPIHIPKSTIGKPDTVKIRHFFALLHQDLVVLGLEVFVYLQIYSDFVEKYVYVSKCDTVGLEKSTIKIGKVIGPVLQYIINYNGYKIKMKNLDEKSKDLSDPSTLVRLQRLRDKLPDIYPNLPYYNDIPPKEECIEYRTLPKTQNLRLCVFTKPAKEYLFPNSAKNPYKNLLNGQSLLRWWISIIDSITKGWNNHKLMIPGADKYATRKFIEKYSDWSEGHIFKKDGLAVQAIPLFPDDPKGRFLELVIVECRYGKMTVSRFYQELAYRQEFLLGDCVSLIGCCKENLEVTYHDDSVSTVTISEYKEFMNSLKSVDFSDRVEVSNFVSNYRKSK
PDI inh: inhibitors of human PDI, primary screen, biochemical, turbidity, single point, plate reader; Protein disulfide-isomerase (Homo sapiens), P07237; PDI insulin aggregation turbidity, A650, 90 min; inhibition, % at 10 µM; hit rate 0.052% among 350,000; AID 588391, 2011;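 active = mean inhibition across replicates of 30% or more, whatever share of single replicates reach that level; inconclusive = mean inhibition below 30% while every single replicate reaches 30%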
ERp5 block: inhibitors of ERp5-driven insulin aggregation, primary screen, biochemical, turbidity, absorbance 650 nm, single point; Protein disulfide-isomerase A6 (Homo sapiens), Q15084; AID 651711, 2012; inhibition, % at 9.99 µM; hit rate 0.05% among 350,000; 90 min;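 active = mean replicate inhibition above about 25%, with every replicate also reaching it, limit read from the data, passing the limit was not always enough; inconclusive = only one of those two criteria met; inactive = neither criterion met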
SIRT5 block: SIRT5 desuccinylase inhibitors, primary screen, biochemical, fluorescence imaging, single point, set 5; hit rate 1.1% among 330,000; Purified SirT5, succinyl-peptide AMC, trypsin-coupled fluorescence; inhibition, % at 15 µM; NAD-dependent protein deacylase sirtuin-5, mitochondrial (Homo sapiens), Q9NXA8; in the data active = inhibition above about 15%; inconclusive = no clear call, values can overlap the other calls
Numbers without * were called inactive; ? = inconclusive; / = not tested or not shown; ! = not active in a repeat.

SMILES | DENV2 CPE rescue | Rtt109 HAT inh | PDI inh | ERp5 block | SIRT5 block
COc1ccc(NC(=O)N(C)C[C@@H]2Oc3ccc(NS(=O)(=O)c4ccc(F)cc4)cc3C(=O)N([C@H](C)CO)C[C@H]2C)cc1 | -0.2 | / | / | 2.3 | 40.2*
C[C@@H]1O[C@@H](O[C@H]2[C@H](O)[C@@H](O)[C@H](Oc3c(-c4ccc(O)c(O)c4)oc4cc(O)cc(O)c4c3=O)O[C@@H]2CO)[C@H](O)[C@H](O)[C@H]1O | -7.3 | 0.5 | 67.3* | -7.2 | /
COCCCNC(=O)CCn1c(=O)c2ccccc2n(Cc2cccc([N+](=O)[O-])c2)c1=O | -2.3 | 6.5 | -6.9 | 3.3 | 28.7*
C[C@@H]1CCCCO[C@@H](CN(C)C(=O)c2ccccc2)[C@H](C)CN([C@@H](C)CO)C(=O)c2cc(NS(=O)(=O)c3ccc(Cl)cc3)ccc2O1 | -9.9 | / | / | 5.6 | -1.9
C=CC[C@@H](CC(=O)N[C@@H](CO)Cc1ccccc1)C(=O)N[C@@H](COC(=O)[C@@H](CC=C)Cc1ccc(F)cc1)Cc1c[nH]c2ccccc12 | 72.8* | -5.9 | 9.6 | 2.2 | /
C[C@@H]1CN([C@@H](C)CO)C(=O)c2cc(NC(=O)C3CCCCC3)ccc2O[C@@H](C)CCCCO[C@H]1CN(C)C(=O)NC1CCCCC1 | -4.7 | / | / | -10.8 | 4.5
CC(C)NC(=O)N(C)C[C@@H]1OCCCC[C@H](C)Oc2ccc(NS(=O)(=O)c3cn(C)cn3)cc2C(=O)N([C@H](C)CO)C[C@@H]1C | -8.3 | / | / | 0.5 | -1.4
CC(C)NC(=O)N(C)C[C@@H]1OCCCC[C@H](C)Oc2ccc(NC(=O)Nc3ccc(F)cc3)cc2C(=O)N([C@@H](C)CO)C[C@H]1C | 39.1* | / | / | -1.9 | -1.4
COc1cccc(NC(=O)N(C)C[C@@H]2Oc3cc(/C=C/c4ccccc4)ccc3S(=O)(=O)N([C@@H](C)CO)C[C@H]2C)c1 | 2.1 | / | / | 49.6 | 102.1*
C[C@@H]1CCCCO[C@H](CN(C)S(=O)(=O)c2cn(C)cn2)[C@H](C)CN([C@@H](C)CO)C(=O)c2cc(NC(=O)c3ccncc3)ccc2O1 | 3.6 | / | / | -5.9 | 7.9
CCOc1ccccc1C(=O)Nc1ccc2nc3n(c(=O)c2c1)CCCCC3 | -3.7 | 0.0 | -6.0 | -0.9 | 23.1*
COc1cccc(-c2ccc([C@H]3[C@H]4CN(S(=O)(=O)c5cn(C)cn5)CCCCN4[C@H]3CO)cc2)c1 | -2.4 | / | / | 0.6 | 0.6
CCCCCCN1C[C@@H](O)[C@H](n2cc(-c3ccc(F)cc3)nn2)C[C@@H]1c1ccc(C)cc1 | 71.7* | / | -6.2 | -2.7 | -1.4
Cc1cccc(C)c1-n1nnnc1C1(C)CCC(=O)N1Cc1cccnc1 (configuration not stated) | 37.6* | / | / | 3.8 | /
CO[C@@H]1CC[C@H]2CCOc3ccc(C#N)cc3C(=O)N(C)[C@H](C)C(=O)N(C)C[C@H]1O2 | 15.3 | / | / | 3.6 | -4.3
O=C(O)C1C2CCC(C2)C1C(=O)NCCc1ccc(F)cc1 (configuration not stated) | -2.3 | -2.5 | 1.2 | -6.3 | 17.5*
c1ccc(-c2ccc3[nH]ccc3c2)cc1 | 87.5* | 3.9 | -0.5 | 5.4 | -0.3
COc1cc(-c2c(-c3ccc4c(c3)OCO4)noc2-c2ccsc2)ccc1F | 15.8 | 3.3 | -3.0 | 5.4 | 17.0*
Cc1noc(C)c1S(=O)(=O)Nc1ccc2c(c1)C(=O)N([C@H](C)CO)C[C@@H](C)[C@H](CN(C)Cc1ccc(Cl)c(Cl)c1)OCCCC[C@@H](C)O2 | -0.3 | / | / | -3.9 | 17.0*
COc1ccc(NC(=O)Nc2ccc3c(c2)C(=O)N([C@@H](C)CO)C[C@@H](C)[C@H](CN(C)C(=O)C2CCCCC2)OCCCC[C@H](C)O3)cc1 | -12.5 | / | / | -0.5 | 0.7
COC(=O)c1c(-c2ccc(N(C)C)cc2)sc2ccc(OC)cc12 | / | -33.6 | -2.3 | -1.4 | -0.6
CCN1[C@@H]2c3ccc(C4=CCCC4)c(=O)n3C[C@H]1[C@H](CO)[C@H]2C(=O)NCc1ccccn1 | -1.8 | / | / | -3.7 | 2.6

Screening data from PubChem BioAssay.
